# DT40 TDP1 no CPT: qHTS for Inhibitors of human tyrosyl-DNA phosphodiesterase 1 (TDP1): qHTS in cells in absence of CPT. AID 686978, 2013. Potency, µM (titrated, usually from 46.2 µM), inactives show at the top dose activity change, negative = growth inhibition, usual class: inhibitors. 15% of 420,000 active. DT40 Tdp1-/- hTDP1 cells, no CPT, ATP luminescence, 48 h; further: potency means the concentration at half of the fitted maximal effect; nearly all actives have a fitted effect of over 55% in size
#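 Luminescent ATP content (CellTiter-Glo) served as the growth readout. Knockout chicken DT40 cells expressing human TDP1 were exposed to compounds without camptothecin for a minimum 48 hr at 37 °C.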
# DT40 TDP1 CPT: DT40-hTDP1 cell growth loss with CPT | 12% of 420,000 active | chicken DT40 Tdp1-/-;hTDP1 cells + 20 nM CPT, ATP luminescence, 48 h | Potency, µM (titrated, usually from 46.2 µM), for the others: at the top dose activity change, negative = growth inhibition, actives largely listed as inhibitors; further: potency means the concentration at half of the fitted maximal effect; nearly all actives have a fitted effect of over 55% in size
#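 Chicken DT40 Tdp1-/- cells complemented with human TDP1, 400 cells/well, exposed to compounds plus 20 nM camptothecin for at least 48 h at 37 C; viability read as ATP content by CellTiter-Glo luminescence.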
# HT1080 IDH1KD tx: HT-1080 IDH1 knockdown cell toxicity (counter line) | 2% of 360,000 active | Potency, µM (doses to about 46.1 µM), for the others: top-dose activity, negative = toxicity, hits mostly cytotoxic | HT-1080 IDH1 knockdown viability, ATP luminescence, 48 h;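 further: potency means the concentration at half of the fitted maximal effect; 0% = DMSO wells and -100% = cell-free medium wells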
#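 % activity derives from luminescence (CellTiter-Glo), normalised to DMSO and no-cell wells. HT-1080-IDH1KD cells, 750/well, had 48 h compound exposure at 37 °C.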
# HT1080-NT tox: kills 2HG-producing HT-1080-NT fibrosarcoma cells; HT-1080-NT fibrosarcoma viability, CellTiter-Glo ATP luminescence, 48 h; Potency, µM (titrated, usually from 46.1 µM), for inactives: at the top dose activity, negative = less viability, usual class: cytotoxic; 1.6% of 360,000 active; AID 686970;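 further: NT is the 2HG producing partner of a matched IDH1 knockdown line; potency means the concentration at half of the fitted maximal effect; 0% = DMSO-treated cells and -100% = media-only wells without cells; nearly all actives have a fitted effect of over 55% in size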
#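 Viability of the 2HG-overproducing fibrosarcoma line after 48 hours of compound exposure at 37 degrees C was determined by luminescence with CellTiter-Glo, and concentration-effect curves were then fitted and categorized.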
# IL1B secr inh: inhibitors of inflammasome signaling (IL-1 beta secretion). THP-1 LPS/ATP IL-1B secretion, AlphaLISA, 16 h; hits give low values. activity change, % at 57.5 µM. 4.7% of 360,000 active. AID 743279; in the data active means activity change below about -50%; inconclusive means mostly about -30% to -49%
#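 THP-1 cells pretreated 1 hr with compounds (up to 57.5 uM final), then stimulated with LPS (250 ng/mL final) plus ATP (1.25 mM final); secreted IL-1B measured by AlphaLISA after 16 hr, decreased signal indicating inhibition.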
# Starred values were filed as active, the others as inactive; ? = inconclusive; . = not tested or not shown; [ ] = another dose, or the depositor's remark. Compounds with a hit are over-represented: about 19% of the library has one in this group of screens. Unless noted, the call rests on the fitted dose curve; in most records, active means well fitted curve in the direction sought with a large enough effect; inconclusive means small, poorly fitted or top-dose-only effect, or another doubt; inactive means no such curve, though single readings can be large; an effect the other way counts as inactive or inconclusive. Unless noted, on the % scale 0 is the no-effect control and ±100 the full control effect.
SMILES,DT40 TDP1 no CPT,DT40 TDP1 CPT,HT1080 IDH1KD tx,HT1080-NT tox,IL1B secr inh
Cc1cccc(Oc2sc(C(=O)c3ccccc3)c(N)c2C#N)c1C,?,-18.3%,-10.8%,-8.5%,-61.5*
CCN(CC)Cc1nc2c(c(=O)[nH]1)C1(CCCC1)Cc1ccccc1-2,?,20.6µM*,-20.8%,9.0%,4.8
O=C1OCCN1c1c(-c2ccccc2)c(-c2cccs2)nc2c(-c3ccccc3)cccc12,-23.7%,-24.7%,13.4%,13.5%,-2.0
Cc1ccc(C2=Nc3ccccc3N(CC(=O)NCc3ccc(F)cc3)C(=O)C2)cc1C,23.1µM*,14.6µM*,.,.,.
O=C1C2CC=CCC2C(=O)N1Cc1ccccc1 (centres undefined),-9.7%,-0.2%,2.2%[9.24 µM],-4.3%,21.5
Cc1ccc(CNC(=O)c2cc(-c3ccccc3)n(Cc3cc(C)no3)n2)cc1,?,20.6µM*,1.3%,18.8%,-4.1
Cc1cc(NC(=O)CCCN2C(=O)c3cccc4cccc(c34)C2=O)no1,-11.1%,1.5%,?,?,-2.7
CCOC(=O)c1c(NC(=O)COC(=O)/C=C/c2ccco2)sc2c1CC(C)(C)NC2(C)C,5.8µM*,?,-4.3%,1.5%,-68.2*
CC(C)[C@H]1COCCS(=O)(=O)N1Cc1cccc(Cl)c1,11.2µM*,?,8.1%,13.1%,17.5
C/C(=C1/C=Nc2ccccc21)c1ccc(N(C)C)cc1,10µM*,7.94µM*,.,.,.
COC(=O)[C@@]12C[C@@H](CC(=O)NCCC(C)C)C(=O)N(Cc3ccc4c(c3)OCO4)C1=CCC(C)(C)C2,18.4µM*,?,?,?,-55.2*
Cc1cc(-c2ccccc2)nc2cc(C(=O)N(Cc3ccccc3)Cc3ccccc3)nn12,?,?,16.4µM*,?,-16.4
COc1ccc(C(=O)NN2CCOCC2)cc1[N+](=O)[O-],3.7%,-4.2%,-1.3%,-2.7%,?
Cc1cc2nc3ccc(=[N+](C)C)cc-3sc2cc1N,0.411µM*,1.16µM*,4.11µM*,8.2µM*,-17.2
COc1ccc(CN(C(=O)c2oc3ccccc3c2C)C2CCS(=O)(=O)C2)cc1 (centres undefined),?,-0.9%,-2.1%,-7.2%,-11.8
COc1cc(C2CC(=O)C3=C(C2)Nc2ncnn2C3c2cccs2)cc(OC)c1OC (centres undefined),0.5%,-1.0%,-15.1%,?,23.3
Cc1cccc(-c2nnn3c2nc(NCc2ccccc2)c2ccccc23)c1,20.6µM*,?,.,.,.
CN(CC(=O)Nc1cccc(F)c1)C(=O)CN1C(=O)C2CCCCC2C1=O (centres undefined),16.7%,-21.9%,5.3%,-1.5%[9.24 µM],-1.4
O=C1C=C(c2ccccc2)C[C@@H](c2ccc3c(c2)OCO3)C1,-25.0%,-15.4%,6.2%,5.1%,-22.8
COc1ccc(C2/C(=C(/O)c3ccc(Br)cc3)C(=O)C(=O)N2C)cc1 (centres undefined),-2.0%,14.5%,1.0%,3.1%,10.7
CN(C)c1ncc2nc(-c3cccs3)c(=O)n(C)c2n1,18.0%,-1.6%,.,.,.
CCOC(=O)c1c(C)n(C)c2cc(Br)c(O)c(O)c12,?,-28.5%,-0.7%,-8.1%,0.0
Cc1ccccc1C(=O)N(C)Cc1ccccc1,?,-8.7%,-4.0%,11.1%,-1.0
CC(=O)Nc1ccc(Nc2nc(C)nc3c2nnn3Cc2ccccc2Cl)cc1,16.4µM*,-15.8%,?,?,-18.5
Cc1ccc2nc(C)cc(C(=O)OCC(=O)c3ccc(Cl)c([N+](=O)[O-])c3)c2c1,?,16.4µM*,-3.9%,-5.7%,-68.5*
SMILES,DT40 TDP1 no CPT,DT40 TDP1 CPT,HT1080 IDH1KD tx,HT1080-NT tox,IL1B secr inh
CC1Cc2cc(S(=O)(=O)N3CCN(c4ccc(Cl)cc4)CC3)ccc2N1C(=O)C1CC1 (centres undefined),13µM*,16.4µM*,-2.9%,-16.4%,-17.0
Cc1ccc(O)c(C(=O)CC(=O)c2cccc(F)c2)c1,2.59µM*,2.31µM*,?,?,0.0
C[C@H](CO)N1C[C@H](C)[C@@H](CN(C)C(=O)C2CCCCC2)OCc2cn(nn2)CCCC1=O,8.4%,?,15.8%,10.1%,22.3
O=[N+]([O-])c1ccc(CN2CC(N3CCC(Cc4ccccc4)CC3)CS2(=O)=O)cc1 (centres undefined),16.4µM*,16.4µM*,-5.7%,-8.7%,6.0
CCOc1ccc2ncc(C(=O)c3ccc(OC)cc3)c(N3CCN(CC)CC3)c2c1,?,?,-7.7%,-2.1%,-6.4
Cc1cccc([C@H]2[C@@H]3C=CCC[C@@H]3C(=O)N2Cc2ccccc2)c1,?,?,-0.7%,13.6%,22.0
CC1CCCCN1S(=O)(=O)c1ccc(C(=O)Nc2ccccc2-c2nc3ccccc3[nH]2)cc1 (centres undefined),14.6µM*,20.6µM*,-29.8%,-13.0%,1.6
CCOc1ccc(Br)cc1CNCCSc1nnnn1-c1ccccc1,?,18.4µM*,.,.,.
O=C(/C=C/c1c(F)cccc1Cl)Nc1nc2ccccc2[nH]1,?,-6.2%,-26.0%,-13.1%,0.0
Cc1ccc(C)c(OCc2cc(C(=O)N3C[C@@H](C)O[C@@H](C)C3)no2)c1,?,16.4µM*,0.6%,-2.5%,-14.8
O=C(Nc1ccc(C(=O)NCCCN2CCN(c3ccccc3)CC2)cc1)C1=CSCCO1,-26.3%,?,-21.6%,-16.2%,5.0
COC(=O)C1=CN(c2ccc(C)cc2)C(N)=C(C#N)C1c1ccccc1F (centres undefined),?,?,?,-23.5%,-11.6
CCOc1ccc(NC(=O)C2CCCN(c3nnc(C)c4c(C)n(-c5ccccc5)nc34)C2)cc1 (centres undefined),-15.3%,-10.9%,.,.,.
Cc1cc(C(=O)NC2CCCc3c2cnn3-c2ccc(C(C)(C)C)cc2)n[nH]1 (centres undefined),11.6µM*,20.6µM*,-2.7%,-11.1%,75.1
O=C1CC(N2CCC(O)(c3ccc(Cl)cc3)CC2)C(=O)N1Cc1ccc(N2CCCC2=O)cc1 (centres undefined),14.6µM*,?,-15.1%,-14.4%,34.8
Nc1c(-c2nc(-c3ccccc3Cl)no2)nnn1-c1ccccc1F,-17.4%,-2.6%,.,.,.
Cc1ccc(NS(=O)(=O)c2ccc3c(c2)[C@H]2C=CC[C@H]2[C@@H](c2ccc(F)cc2)N3)cc1C,5.17µM*,8.2µM*,.,.,.
O=C(c1ccc(Cl)s1)N1CCN(c2ncccn2)CC1,?,-25.5%,11.2%,14.6%,-1.5
CCCn1c(C(O)c2ccc(OC)c(OC)c2)nc2ccccc21 (centres undefined),?,?,-8.2%,-10.9%,81.6
Cc1cccc(C)c1NC(=S)N1CCOCC1,-13.5%,-2.5%,10.8%,-0.4%,-1.0
